Source: PubChem (several laboratories)
In the library only some 0.97% were active in any assay of this set; here they are far more common.
TcdB GH inh – TcdB glycohydrolase inhibition | TcdB glycohydrolase enzymatic assay, plate reader | inhibition, % at 9.99 µM | 350,000 compounds, 0.24% hits; in the data active = inhibition above about 10%
Rv3671c inh – Rv3671c (M. tuberculosis) protease inhibition; inhibition, % at 5.96 µM; 320,000 compounds, 0.048% hits; in the data active = inhibition above about 38%;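 also: extracellular domain of Rv3671c used as enzyme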
MazF activator – MazEF (E. coli) toxin RNase activation; FAM/BHQ RNA-DNA oligo cleavage fluorescence, 5 h; activation, % at 20 µM; 350,000 compounds, 0.32% hits; P0AE70; in the data active = activation above about 50%
RecA splice inh – Mtb RecA intein splicing inhibition; P9WHJ3; cell-free RecA intein splicing, fluorescence; inhibition, % (concentration not given with the values); 290,000 compounds, 0.75% hits; in the data active = inhibition above about 30%; inconclusive = no clear call, values can overlap the other calls
Target sequence (P9WHJ3 whole entry, looked up, canonical isoform): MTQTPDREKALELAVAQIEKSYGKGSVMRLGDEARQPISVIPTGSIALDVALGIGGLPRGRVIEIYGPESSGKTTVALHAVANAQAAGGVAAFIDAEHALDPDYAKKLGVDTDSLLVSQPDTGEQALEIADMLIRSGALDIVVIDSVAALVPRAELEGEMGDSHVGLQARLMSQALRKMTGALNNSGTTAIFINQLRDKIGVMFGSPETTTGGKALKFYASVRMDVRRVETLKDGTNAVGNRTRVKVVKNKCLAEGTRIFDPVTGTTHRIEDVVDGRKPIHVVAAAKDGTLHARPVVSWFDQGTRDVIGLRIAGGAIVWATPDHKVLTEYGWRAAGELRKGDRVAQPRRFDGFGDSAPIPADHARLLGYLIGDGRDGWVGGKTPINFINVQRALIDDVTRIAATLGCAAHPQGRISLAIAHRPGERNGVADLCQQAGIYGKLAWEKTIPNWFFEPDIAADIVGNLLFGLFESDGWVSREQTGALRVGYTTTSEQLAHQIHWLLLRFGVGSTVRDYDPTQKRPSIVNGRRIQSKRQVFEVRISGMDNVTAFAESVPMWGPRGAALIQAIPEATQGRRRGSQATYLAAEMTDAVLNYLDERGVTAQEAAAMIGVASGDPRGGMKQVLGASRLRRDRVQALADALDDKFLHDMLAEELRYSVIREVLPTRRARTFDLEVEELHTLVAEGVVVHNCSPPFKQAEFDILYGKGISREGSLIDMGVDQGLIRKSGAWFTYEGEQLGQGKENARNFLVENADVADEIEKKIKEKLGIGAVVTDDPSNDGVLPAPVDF
Mtb bLac sens – beta-lactam sensitization of Mtb H37Rv; M. tuberculosis H37Rv growth with meropenem, percent inhibition; inhibition, % at 25 µM; 330,000 compounds, 0.27% hits; AID 434955;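 also: growth measured after seven days incubation then overnight dye step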
UGM FP inh – inhibitors of M. tuberculosis UDP-galactopyranose mutase; purified UGM, fluorescence polarization probe displacement; inhibition, % at 10 µM; 320,000 compounds, 0.06% hits; P9WIQ1; AID 504406; in the data active = inhibition above about 10%, passing the limit was not always enough; inconclusive = no clear call, values can overlap the other calls
GFP chromophore – counter-screen GFP chromophore formation inhibition | AID 434968 | shares compounds with RecA splice inh | EC50, µM | 2,100 compounds, 83% hits | cell-free GFP chromophore formation, fluorescence
Large screens that a line does not name were inactive (follow-up assays come after a bar, where shown). Unless noted, no rule for the calls is given here.

C[C@@H]1CN([C@@H](C)CO)C(=O)Cc2cc(NC(=O)Cc3ccccc3)ccc2O[C@H]1CN(C)Cc1ccc(Oc2ccccc2)cc1	none (no result: Rv3671c inh, MazF activator, RecA splice inh, Mtb bLac sens, UGM FP inh)
COc1ccc(-c2ccc3c(c2)O[C@@H](CN(C)Cc2ccccc2C(=O)O)[C@H](C)CN([C@@H](C)CO)S3(=O)=O)cc1	none (no result: Rv3671c inh, MazF activator, RecA splice inh, Mtb bLac sens, UGM FP inh)
O=C(c1ccc(Oc2ccc(C(F)(F)F)cn2)cc1)N1CCN(c2ccccc2)CC1	none (no result: TcdB GH inh)
C/C(CC(=O)Nc1cc(C)ccn1)=N\NC(=O)C(=O)NC(C)C	RecA splice inh 64 | GFP chromophore 39
C[C@@H]1CN([C@H](C)CO)C(=O)Cc2cc(NS(=O)(=O)c3cccs3)ccc2O[C@@H]1CN(C)S(=O)(=O)c1ccc(F)cc1	none (no result: Rv3671c inh, MazF activator, RecA splice inh, Mtb bLac sens, UGM FP inh)
Cc1ccc(C(=O)OCn2ncc(Cl)c(Cl)c2=O)cc1	RecA splice inh 75 (no result: TcdB GH inh) | GFP chromophore 6.4
CCCc1nnc(NC(=O)c2nc(S(=O)(=O)Cc3cccc(C)c3)ncc2Cl)s1	RecA splice inh 85.4 | GFP chromophore inactive
COc1ccc(CC(=O)N/N=C(\C)CC(=O)Nc2ccc(N(C)C)cc2)cc1	none
Cc1[nH]nc2c1C(c1cnn(C)c1)C(C#N)=C(N)O2 (configuration not stated)	RecA splice inh 76.3 | GFP chromophore 22.9
ONc1cccnc1-n1nc(C(F)(F)F)cc1C(F)(F)F	RecA splice inh 82.4 (no result: TcdB GH inh, MazF activator) | GFP chromophore inactive
C[C@@H]1CN([C@H](C)CO)C(=O)CCCn2cc(nn2)CO[C@@H]1CN(C)S(=O)(=O)c1cn(C)cn1	none (no result: Rv3671c inh, MazF activator, RecA splice inh, Mtb bLac sens, UGM FP inh)
C[C@@H]1CN([C@@H](C)CO)C(=O)c2cc(Br)cnc2O[C@@H]1CN(C)Cc1ccccc1	none (no result: Rv3671c inh, MazF activator, RecA splice inh, Mtb bLac sens, UGM FP inh)
O=C1C(Nc2cccc(O)c2)=C(N2CCCCC2)C(=O)c2ccccc21	RecA splice inh 79 (no result: TcdB GH inh) | GFP chromophore 3
Cc1oc2cc([N+](=O)[O-])c(O)c([N+](=O)[O-])c2c1C(=O)c1ccc(Cl)cc1	RecA splice inh 37 | GFP chromophore 22
CN1N=C(C(C)(C)C)CC1=O	RecA splice inh 35.6 | GFP chromophore 18.6
CC(=O)Oc1c(Br)cc(N(C(C)=O)S(=O)(=O)c2ccccc2)c2ccccc12	RecA splice inh 36.6 | GFP chromophore 5.3
Oc1cccc(Nc2nc(-c3ccccc3Cl)nc3ccccc23)c1	RecA splice inh 35.0 | GFP chromophore inactive
Cc1ccc(O)c(N=CC2=C(O)c3ccccc3C2=O)c1	RecA splice inh 87 (no result: TcdB GH inh) | GFP chromophore 3.4
c1cncc(CNc2ncnc3sc4c(c23)CCCC4)c1	RecA splice inh 36 | GFP chromophore inactive
O=C(OCn1ncc(Cl)c(Cl)c1=O)c1ccc(C(F)(F)F)cc1	RecA splice inh 80 (no result: TcdB GH inh, Rv3671c inh, Mtb bLac sens, UGM FP inh) | GFP chromophore 1.4
CC(C)NC(=O)N(C)C[C@H]1OCCCC[C@@H](C)Oc2ccc(NS(=O)(=O)c3ccccc3)cc2C(=O)N([C@H](C)CO)C[C@H]1C	none (no result: Rv3671c inh, MazF activator, RecA splice inh, Mtb bLac sens, UGM FP inh)
Cn1cnc([N+](=O)[O-])c1Sc1ccc(Br)cc1	none
CCCNC(=O)Nc1ccc2c(c1)C(=O)N(C)C[C@@H](OC)[C@@H](C)CN(C(C)=O)[C@H](C)CO2	none (no result: Rv3671c inh, MazF activator, RecA splice inh, Mtb bLac sens, UGM FP inh)
CCC1CCCCN1S(=O)(=O)c1ccc2c(c1)CCN2C(=O)C1CCC1 (configuration not stated)	none (no result: TcdB GH inh)
C[C@@H]1CN([C@@H](C)CO)C(=O)c2cccc(NC(=O)c3cnccn3)c2O[C@@H]1CN(C)Cc1ccc(C(=O)Nc2ccccc2N)cc1	none (no result: Rv3671c inh, MazF activator, RecA splice inh, Mtb bLac sens, UGM FP inh)
COCCn1c(N)c(C(=O)NCc2cccs2)c2nc3ccccc3nc21	RecA splice inh 62 (no result: TcdB GH inh) | GFP chromophore inactive
O=C(O)CCCN1C(=O)/C(=C\C(Cl)=C\c2ccccc2)SC1=S	RecA splice inh 46.4 (no result: Rv3671c inh) | GFP chromophore inactive
O=[N+]([O-])C(/C=C(/Cl)[N+](=O)[O-])=C(N1CCCCC1)N1CCCCC1	RecA splice inh 49, Mtb bLac sens inconclusive | GFP chromophore 20
CN=C(Nc1cc(C)nn1CCC#N)c1ccccc1	none
C[C@H]1CCCCO[C@@H](CN(C)Cc2ccccc2)[C@@H](C)CN([C@@H](C)CO)C(=O)c2cc(NC(=O)Nc3ccc(F)cc3)ccc2O1	none (no result: Rv3671c inh, MazF activator, RecA splice inh, Mtb bLac sens, UGM FP inh)
Cc1ccc(NC(=O)c2nc(S(=O)(=O)Cc3ccccc3)ncc2Cl)cc1	RecA splice inh 66.3 | GFP chromophore 39.7
CCOC(=O)c1c(NC(=S)N2CCOCC2)sc2c1CCN(C(=O)OCC)C2	RecA splice inh 39.4 | GFP chromophore 33.2
